The source made the active and inactive calls.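 How the source made its calls: active means NF-kB reporter IC50 at most 10 µM, IL-8 IC50 within fivefold of it with bacterial filtrate but not with TNF-alpha; inactive means the rest.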
Biological target: Interleukin-8 (Homo sapiens) (UniProt P10145)
Assay: inhibitors of NFkB activation in CF airway cells, SAR follow-up, KKLEB cells, panel, IL8 HTRF, NFkB-GFP (AID 651592);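 further: immortalized cystic fibrosis airway epithelial KKLEB cells with an NF-kB GFP reporter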
Conditions: PAF/TNFa-induced NFkB-GFP / IL8 HTRF, mean of runs

Interleukin-8 (Homo sapiens), sequence (P10145 whole entry, looked up): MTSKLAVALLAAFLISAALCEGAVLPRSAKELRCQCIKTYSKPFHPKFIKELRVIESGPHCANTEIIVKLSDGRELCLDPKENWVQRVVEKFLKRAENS

Compound | outcome
O=C(Nc1ccc(N2CCN(C(=O)c3ccc(F)cc3)CC2)cc1)c1ccccn1 | active
O=C(Nc1ccc(N2CCN(C(=O)c3ccccc3Cl)CC2)cc1)c1cccc(Br)c1 | active
O=C(Nc1ccc(N2CCN(C(=O)c3ccccc3Cl)CC2)cc1)c1ccncc1 | active
O=C(Nc1ccc(N2CCN(C(=O)c3ccc(F)cc3)CC2)cc1)c1cccc(Br)c1 | active
O=C(Nc1ccc(N2CCN(C(=O)c3ccccc3F)CC2)cc1)c1ccncc1 | active
O=C(Nc1ccc(N2CCN(C(=O)c3ccccc3)CC2)cc1)c1cccc(Br)c1 | active
CCOc1ccc(NCc2cc3c(C(C)(C)C)nn(-c4ccccc4)c3[nH]c2=O)cc1 | active
CCOc1ccc(NCc2cc3c(-c4ccc(F)cc4)nn(-c4ccccc4)c3[nH]c2=O)cc1 | active
O=C(Nc1ccc(N2CCN(C(=O)c3ccccc3Cl)CC2)cc1)c1cccnc1 | active
O=C(Nc1ccc(N2CCN(C(=O)c3ccccc3Cl)CC2)cc1)c1ccccn1 | active
O=C(Nc1ccc(N2CCN(C(=O)c3ccc(F)cc3)CC2)cc1)c1cc(Br)cc(Br)c1 | active
O=C(Nc1ccc(N2CCN(C(=O)c3ccccc3F)CC2)cc1)c1cccnc1 | active
O=C(Nc1ccc(N2CCN(C(=O)c3ccccc3Cl)CC2)cc1)c1ccccc1 | inactive
O=C(Nc1ccc(N2CCN(C(=O)c3ccccc3)CC2)cc1)c1ccncc1 | active
O=C(Nc1ccc(N2CCN(C(=O)c3ccccc3F)CC2)cc1)c1cccc(Br)c1 | active
O=C(Nc1ccc(N2CCN(C(=O)c3ccccc3)CC2)cc1)c1ccccc1 | active
O=C(Nc1ccc(N2CCN(C(=O)c3ccccc3)CC2)cc1)c1cc(Br)cc(Br)c1 | active

Compound | outcome
Cc1ccc(CNCc2cc3c(C(C)(C)C)nn(-c4ccccc4)c3[nH]c2=O)cc1 | active
CCOc1ccc(NCc2cc3c(C(C)(C)C)nn(-c4ccc(Cl)cc4)c3[nH]c2=O)cc1 | active
O=C(Nc1ccc(N2CCN(C(=O)c3ccccc3)CC2)cc1)c1cccnc1 | active
O=C(Nc1ccc(N2CCN(C(=O)c3ccc(F)cc3)CC2)cc1)c1ccccc1 | active
O=C(Nc1ccc(N2CCN(C(=O)c3ccccc3Cl)CC2)cc1)c1cncc(Br)c1 | active
O=C(Nc1ccc(N2CCN(C(=O)c3ccc(F)cc3)CC2)cc1)c1ccncc1 | active
O=C(Nc1ccc(N2CCN(C(=O)c3ccccc3)CC2)cc1)c1cncc(Br)c1 | active
O=C(Nc1ccc(N2CCN(C(=O)c3ccccc3F)CC2)cc1)c1ccccc1 | active
O=C(Nc1ccc(N2CCN(C(=O)c3ccccc3F)CC2)cc1)c1cc(Br)cc(Br)c1 | active
O=C(Nc1ccc(N2CCN(C(=O)c3ccc(F)cc3)CC2)cc1)c1cncc(Br)c1 | active
Cc1ccc(NCc2cc3c(C(C)(C)C)nn(-c4ccccc4)c3[nH]c2=O)cc1 | active
O=C(Nc1ccc(N2CCN(C(=O)c3ccccc3)CC2)cc1)c1ccccn1 | active
O=C(Nc1ccc(N2CCN(C(=O)c3ccccc3Cl)CC2)cc1)c1cc(Br)cc(Br)c1 | active
O=C(Nc1ccc(N2CCN(C(=O)c3ccc(F)cc3)CC2)cc1)c1cccnc1 | active
CCOc1ccc(NCc2cc3c(-c4ccc(OC)c(OC)c4)nn(-c4ccccc4)c3[nH]c2=O)cc1 | active
CCOc1ccc(NCc2cc3c(C)nn(-c4ccccc4)c3[nH]c2=O)cc1 | active
O=C(Nc1ccc(N2CCN(C(=O)c3ccccc3F)CC2)cc1)c1ccccn1 | active

Reference: PubChem BioAssay AID651592 (Sanford-Burnham Center for Chemical Genomics, 2012)
